Where “and” joins values, the source holds several entries; their conditions need not be identical. Identical values can stand only once. About 2,000 (36%) of roughly 5,500 compounds were called active. Roughly 18% stayed inconclusive and do not appear here. No stated cut-off is given here; in the data, active means normalized growth mostly below about 0.91 (no sharp cut-off); inconclusive means no clear call, values can overlap the other calls; inactive means mostly above about 0.92. This is one part of the list.
Assay: chemical genetic growth profiling, strain panel (AID 1159580);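 further: tested at 20 µM; growth read once vehicle control cultures reached saturation at 30 °C; 1 = growth at the plate median or of vehicle wells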
Conditions: growth OD

Measured: normalized growth

O=C(O)c1cc2cc(F)ccc2[nH]1
inactive: S. cerevisiae deletion strains, locus YJR075W, strain HOC1, stronger effect = lower value 1.01 | S. cerevisiae deletion strains, locus YKL009W, strain mrt4, stronger effect = lower value 1 | S. cerevisiae deletion strains, locus YKL068W, stronger effect = lower value 1.01 | S. cerevisiae deletion strains, locus YKL085W, strain MDH1 (second series), stronger effect = lower value 1.01 | S. cerevisiae deletion strains, locus YKL085W, strain MDH1, stronger effect = lower value 1.01 | S. cerevisiae deletion strains, locus YKL160W, strain elf1, stronger effect = lower value 0.974 | S. cerevisiae deletion strains, locus YKL190W, strain CNB1, stronger effect = lower value 0.999 | S. cerevisiae deletion strains, locus YKR001C, strain vps1, stronger effect = lower value 1.02 | S. cerevisiae deletion strains, locus YKR026C, strain gcn3, stronger effect = lower value 0.949 | S. cerevisiae deletion strains, locus YKR091W, strain srl3, stronger effect = lower value 0.968 | S. cerevisiae deletion strains, locus YLL001W, strain dnm1, stronger effect = lower value 0.976 | S. cerevisiae deletion strains, locus YLL026W, stronger effect = lower value 0.996 | S. cerevisiae deletion strains, locus YLL041C, strain sdh2, stronger effect = lower value 0.97 | S. cerevisiae deletion strains, locus YLR027C, strain aat2, stronger effect = lower value 0.99 | S. cerevisiae deletion strains, locus YLR039C, strain RIC1, stronger effect = lower value 1.02 | S. cerevisiae deletion strains, locus YLR058C, strain SHM2, stronger effect = lower value 1.01 | S. cerevisiae deletion strains, locus YLR102C, strain apc9, stronger effect = lower value 1.02 | S. cerevisiae deletion strains, locus YLR113W, strain HOG1, stronger effect = lower value 0.948 | S. cerevisiae deletion strains, locus YLR221C, strain rsa3, stronger effect = lower value 0.986 | S. cerevisiae deletion strains, locus YLR258W, strain gsy2, stronger effect = lower value 0.987 | S. cerevisiae deletion strains, locus YLR262C, strain YPT6 (second series), stronger effect = lower value 1 | S. cerevisiae deletion strains, locus YLR262C, strain YPT6, stronger effect = lower value 1.04 | S. cerevisiae deletion strains, locus YLR268W, strain sec22, stronger effect = lower value 1.02 | S. cerevisiae deletion strains, locus YLR320W, strain mms22, stronger effect = lower value 1.01 | S. cerevisiae deletion strains, locus YLR330W, strain CHS5, stronger effect = lower value 1.01 | S. cerevisiae deletion strains, locus YLR342W, strain FKS1 (second series), stronger effect = lower value 1.01 | S. cerevisiae deletion strains, locus YLR342W, strain FKS1, stronger effect = lower value 0.98 | S. cerevisiae deletion strains, locus YLR357W, strain rsc2, stronger effect = lower value 0.976 | S. cerevisiae deletion strains, locus YLR370C, strain arc18, stronger effect = lower value 0.989 | S. cerevisiae deletion strains, locus YLR371W, strain rom2, stronger effect = lower value 1.01 | S. cerevisiae deletion strains, locus YLR384C, strain iki3, stronger effect = lower value 0.965 | S. cerevisiae deletion strains, locus YLR418C, strain cdc73, stronger effect = lower value 1.05 | S. cerevisiae deletion strains, locus YML016C, strain PPZ1, stronger effect = lower value 1.01 | S. cerevisiae deletion strains, locus YML032C, strain rad52, stronger effect = lower value 1.02 | S. cerevisiae deletion strains, locus YML120C, strain ndi1, stronger effect = lower value 0.995 | S. cerevisiae deletion strains, locus YML124C, strain tub3, stronger effect = lower value 1.01 | S. cerevisiae deletion strains, locus YMR058W, strain fet3, stronger effect = lower value 0.985 | S. cerevisiae deletion strains, locus YMR078C, strain ctf18, stronger effect = lower value 1.02 | S. cerevisiae deletion strains, locus YMR125W, strain sto1, stronger effect = lower value 0.948 | S. cerevisiae deletion strains, locus YMR129W, stronger effect = lower value 0.982 | S. cerevisiae deletion strains, locus YMR205C, strain PFK2, stronger effect = lower value 1.03 | S. cerevisiae deletion strains, locus YMR223W, strain ubp8, stronger effect = lower value 1.02 | S. cerevisiae deletion strains, locus YMR231W, strain pep5, stronger effect = lower value 0.992 | S. cerevisiae deletion strains, locus YMR263W, strain SAP30, stronger effect = lower value 1.01 and 0.999 | S. cerevisiae deletion strains, locus YMR307W, strain GAS1, stronger effect = lower value 1.05 | S. cerevisiae deletion strains, locus YNL067W, strain RPL9B, stronger effect = lower value 1.02 | S. cerevisiae deletion strains, locus YNL071W, strain lat1, stronger effect = lower value 0.984 | S. cerevisiae deletion strains, locus YNL128W, strain TEP1, stronger effect = lower value 1 | S. cerevisiae deletion strains, locus YNL153C, strain GIM3, stronger effect = lower value 1.01 | S. cerevisiae deletion strains, locus YNL175C, strain NOP13, stronger effect = lower value 0.952 | S. cerevisiae deletion strains, locus YNL183C, strain NPR1, stronger effect = lower value 0.908 | S. cerevisiae deletion strains, locus YNL197C, strain WHI3, stronger effect = lower value 0.949 | S. cerevisiae deletion strains, locus YNL209W, strain ssb2, stronger effect = lower value 0.983 | S. cerevisiae deletion strains, locus YNL224C, strain SQS1, stronger effect = lower value 0.973 | S. cerevisiae deletion strains, locus YNL233W, strain BNI4, stronger effect = lower value 1.01 | S. cerevisiae deletion strains, locus YNL248C, strain rpa49, stronger effect = lower value 0.969 | S. cerevisiae deletion strains, locus YNL250W, strain rad50, stronger effect = lower value 1.01 | S. cerevisiae deletion strains, locus YNL271C, strain bni1, stronger effect = lower value 1.01 | S. cerevisiae deletion strains, locus YNL298W, strain CLA4, stronger effect = lower value 1.03 | S. cerevisiae deletion strains, locus YNL307C, strain MCK1, stronger effect = lower value 1.02 | S. cerevisiae deletion strains, locus YNL322C, strain KRE1 (second series), stronger effect = lower value 0.99 | S. cerevisiae deletion strains, locus YNL322C, strain KRE1, stronger effect = lower value 1.01 and 0.971 | S. cerevisiae deletion strains, locus YNR049C, strain mso1, stronger effect = lower value 0.97 | S. cerevisiae deletion strains, locus YNR052C, strain pop2, stronger effect = lower value 1.02 | S. cerevisiae deletion strains, locus YOL006C, strain TOP1, stronger effect = lower value 1.05 | S. cerevisiae deletion strains, locus YOL012C, strain htz1 0.97 | S. cerevisiae deletion strains, locus YOL147C, strain pex11, stronger effect = lower value 1.01 | S. cerevisiae deletion strains, locus YOR001W, strain rrp6, stronger effect = lower value 0.961 | S. cerevisiae deletion strains, locus YOR061W, strain CKA2, stronger effect = lower value 1.01 | S. cerevisiae deletion strains, locus YOR069W, strain VPS5, stronger effect = lower value 0.998 | S. cerevisiae deletion strains, locus YOR070C, strain gyp1, stronger effect = lower value 1 | S. cerevisiae deletion strains, locus YOR080W, strain dia2, stronger effect = lower value 0.977 | S. cerevisiae deletion strains, locus YOR083W, strain WHI5 (second series), stronger effect = lower value 0.964 | S. cerevisiae deletion strains, locus YOR083W, strain WHI5, stronger effect = lower value 0.965 | S. cerevisiae deletion strains, locus YOR106W, strain vam3, stronger effect = lower value 0.972 | S. cerevisiae deletion strains, locus YOR136W, strain idh2, stronger effect = lower value 1.02 | S. cerevisiae deletion strains, locus YOR144C, strain elg1, stronger effect = lower value 1.01 | S. cerevisiae deletion strains, locus YOR184W, strain ser1, stronger effect = lower value 1.02 | S. cerevisiae deletion strains, locus YOR231W, strain MKK1, stronger effect = lower value 0.986 | S. cerevisiae deletion strains, locus YOR265W, strain rbl2, stronger effect = lower value 0.98 | S. cerevisiae deletion strains, locus YOR270C, strain vph1, stronger effect = lower value 1.03 | S. cerevisiae deletion strains, locus YOR290C, strain snf2, stronger effect = lower value 0.946 | S. cerevisiae deletion strains, locus YOR316C, strain cot1, stronger effect = lower value 1.02 | S. cerevisiae deletion strains, locus YPL051W, strain arl3, stronger effect = lower value 0.997 | S. cerevisiae deletion strains, locus YPL055C, strain LGE1, stronger effect = lower value 1.01 and 1.02 | S. cerevisiae deletion strains, locus YPL078C, strain atp4, stronger effect = lower value 0.956 | S. cerevisiae deletion strains, locus YPL106C, strain sse1, stronger effect = lower value 0.938 | S. cerevisiae deletion strains, locus YPL240C, strain hsp82, stronger effect = lower value 0.963 | S. cerevisiae deletion strains, locus YPL241C, strain CIN2, stronger effect = lower value 0.992 and 0.993 | S. cerevisiae deletion strains, locus YPL256C, strain CLN2, stronger effect = lower value 1.01 | S. cerevisiae deletion strains, locus YPR119W, strain clb2, stronger effect = lower value 1.01 | S. cerevisiae deletion strains, locus YPR141C, strain kar3, stronger effect = lower value 1.01 | S. cerevisiae deletion strains, locus YPR163C, strain tif3, stronger effect = lower value 1.01 | S. cerevisiae deletion strains, locus YPR167C, strain met16, stronger effect = lower value 1.02 | S. cerevisiae deletion strains, strain wtn01, stronger effect = lower value 1.02 | S. cerevisiae strains, strain wild type, stronger effect = lower value 0.979
